Source: PubChem (National Center for Advancing Translational Sciences (NCATS))
In the library only some 21% were active in any assay of this set; here they are far more common.
IL1B secr inh: inhibitors of inflammasome signaling (IL-1 beta secretion) | activity change, % at 57.5 µM | AID 743279 | THP-1 LPS/ATP IL-1B secretion, AlphaLISA, 16 h; active compounds read low | 360,000 tested, 4.7% active; in the data active = activity change below about -50%; inconclusive = mostly about -30% to -49%
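THP-1 cells pretreated 1 hr with compounds (up to 57.5 uM final), then stimulated with LPS (250 ng/mL final) plus ATP (1.25 mM final); secreted IL-1B measured by AlphaLISA after 16 hr, decreased signal indicating inhibition.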
DT40 TDP1 no CPT: qHTS for Inhibitors of human tyrosyl-DNA phosphodiesterase 1 (TDP1): qHTS in cells in absence of CPT | DT40 Tdp1-/- hTDP1 cells, no CPT, ATP luminescence, 48 h | Potency, µM (highest dose often 46.2 µM), for inactives: at the top dose activity change, negative = growth inhibition, hits mostly inhibitors | 420,000 tested, 15% active | AID 686978, 2013; also: potency is read from the fitted curve at half-maximal effect; nearly all actives have a fitted effect of over 55% in size
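Chicken DT40 Tdp1-/- cells complemented with human TDP1, screened without camptothecin (DMSO vehicle only), 400 cells/well. Compounds pin-transferred, cells incubated at 37 °C for at least 48 hr. Growth read as ATP-dependent luminescence (CellTiter-Glo, 30 min at RT).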
VP16 counter: counter-screen for ROR gamma inhibitors: Gal4-VP16 reporter; Drosophila S2 Gal4-VP16 UAS-luciferase, luminescence, 20 h; Potency, µM (doses to about 53.6 µM), for inactives: top-dose activity, negative = inhibition, actives largely listed as inhibitors; 310,000 tested, 3.5% active;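 also: Gal4-VP16 expression switched on by copper sulfate through the metallothionein promoter; potency is read from the fitted curve at half-maximal effect; nearly all actives have a fitted effect of over 50% in size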
TDP1 cell CPT: growth inhibition of DT40 Tdp1-/-;hTDP1 cells with camptothecin (screen for TDP1 inhibitors) | Potency, µM (titrated, usually from 46.2 µM), for inactives: top-dose activity change, negative = growth inhibition, usual class: inhibitors | AID 686979 | chicken DT40 Tdp1-/-;hTDP1 cells + 20 nM CPT, ATP luminescence, 48 h | 420,000 tested, 12% active; also: potency is read from the fitted curve at half-maximal effect; nearly all actives have a fitted effect of over 55% in size
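Chicken DT40 Tdp1-/- cells stably complemented with human TDP1 were seeded at 400 cells/well in medium containing 20 nM camptothecin, exposed to pin-transferred compounds, and grown at 37 °C for at least 48 hr. Viability was read as ATP luminescence.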
ELG1 DNA repair: blocks ELG1-dependent DNA repair in HEK293T cells; HEK293T ELG1-luciferase reporter, luminescence, 16 h; DNA damage induced by 5-fluorouridine; Potency, µM (top dose mostly 46.1 µM), for inactives: at the top dose activity change, negative = inhibition, actives largely listed as inhibitors; 330,000 tested, 2.3% active; AID 504467; also: potency is read from the fitted curve at half-maximal effect; nearly all actives have a fitted effect of over 55% in size
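Reporter activity after DNA damage by 5-fluorouridine is monitored. Compound-treated cells incubate 16 hr at 37 °C, then ONE-Glo is added for 30 min before luminescence reading.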
RORg inh: ROR gamma (mouse) transcription inhibition. P51450. Drosophila S2 Gal4-RORgamma UAS-luciferase reporter, 20 h. Potency, µM (series often up to 53.6 µM), inactives show at the top dose activity change, negative = inhibition, hits mostly inhibitors. 310,000 tested, 5.4% active. AID 2551; also: potency is read from the fitted curve at half-maximal effect; nearly all actives have a fitted effect of over 60% in size
Target sequence (P51450 whole entry, looked up, the tested form may be a part): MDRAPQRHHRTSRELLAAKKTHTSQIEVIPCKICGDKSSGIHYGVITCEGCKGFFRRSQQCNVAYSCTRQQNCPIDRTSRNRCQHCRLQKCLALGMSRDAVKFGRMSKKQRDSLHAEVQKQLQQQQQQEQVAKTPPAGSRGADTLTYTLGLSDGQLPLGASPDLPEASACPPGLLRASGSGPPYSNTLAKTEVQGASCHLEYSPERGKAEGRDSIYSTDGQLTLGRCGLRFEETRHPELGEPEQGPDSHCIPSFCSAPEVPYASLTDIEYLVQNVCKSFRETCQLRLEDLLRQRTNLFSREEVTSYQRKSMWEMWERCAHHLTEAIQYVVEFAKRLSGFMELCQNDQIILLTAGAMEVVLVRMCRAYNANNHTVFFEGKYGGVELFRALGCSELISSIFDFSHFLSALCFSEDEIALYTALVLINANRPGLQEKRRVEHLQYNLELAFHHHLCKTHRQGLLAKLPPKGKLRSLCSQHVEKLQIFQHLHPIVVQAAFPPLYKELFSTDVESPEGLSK
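Luminescence from a UAS-regulated Photinus luciferase reporter in stably transfected Drosophila Schneider cells is measured; decreased signal marks ROR gamma inhibition. Fusion expression is induced by 700 uM copper sulfate for 20 hr.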
* marks the source's active call; other numbers are inactive results; ? = inconclusive; · = not tested or not shown; [ ] = remark or other dose. Unless noted, calls follow the shape of the dose curve; as a rule, active = well fitted curve in the direction sought with a large enough effect; inconclusive = small, poorly fitted or top-dose-only effect, or another doubt; inactive = no such curve, though single readings can be large; an effect the other way counts as inactive or inconclusive. % is scaled to controls: 0 for no effect and ±100 for the full control effect.

SMILES	IL1B secr inh	DT40 TDP1 no CPT	VP16 counter	TDP1 cell CPT	ELG1 DNA repair	RORg inh
COc1cccc(CNc2nc3cc(-c4ccccc4)sc3c(=O)n2C)c1OC	-4	29µM*	·	16µM*	·	·
COc1ccccc1NC(=O)c1ccc2c(=O)n3c(nc2c1)CCC3	-17	?	·	-10%	?	·
CC(=O)c1cccc(NC(=O)c2ccc3c(c2)CCCC3)c1	?	?	2.8µM*	?	?	1.4µM*
CCOP(=O)(c1ccccc1)c1nc(-c2ccccc2C)oc1N1CCCCC1 (stereo not given)	?	13µM*	-14%	13µM*	13%	-34%
O=C(COc1ccccc1-c1ccccc1)N/N=C/c1cccnc1	75	13µM*	-9%	15µM*	-3%	1%
COc1ccc(/C(C)=N/N2C(=O)c3ccccc3NC2c2ccc(O)c(OC)c2)cc1 (stereo not given)	-11	-8%	-16%	-18%	?	?
COc1ccccc1CNC(=O)CCCCn1c(=O)c2ccccc2n(CC(=O)Nc2cccc(Cl)c2)c1=O	·	9.2µM*	·	23µM*	·	·
CCCCCCNc1ccc(/C=C/c2ccnc3ccccc23)cc1	·	13µM*	·	16µM*	·	·
NCC12CC3CC(C1)CC(c1ccc(Cl)cc1)(C3)C2	-89*	6.5µM*	?	6.5µM*	?	?
CCCn1c(=O)c2sccc2n2c(CCCC(=O)N3CCN(c4ccccc4)CC3)nnc12	·	16µM*	·	?	·	·
Cc1ccc(S(=O)(=O)NCCc2cn3c(C)csc3n2)cc1	·	-24%	·	0%	·	·
Cc1cccc(C)c1NC(=O)C1c2ccccc2OCC(=O)N1CCc1c[nH]c2ccccc12 (stereo not given)	-11	-28%	·	-3%	·	·
c1cnc2ccc(-n3ccnc3)cc2c1	-11	?	·	?	·	·
O=C(Nc1ccccc1Cl)c1cc(C2CCCN(C(=O)c3cccs3)C2)on1 (stereo not given)	-18	-5%	·	6%	·	·
COc1ccc(OCC(=O)N/N=C(\C)c2cc3ccccc3o2)cc1	-6	?	-1%	-17%	?	-9%
Cc1nccc2[nH]c(=O)c(C(=O)NC3CCCCC3C)cc12 (stereo not given)	-9	16µM*	-3%	?	?	29%
O=C(O)c1ccc(N=C2c3ccccc3-c3ccccc32)cc1	-4	19%	·	9%	·	·
Cc1ccccc1CNC(=O)c1cc2cc(S(=O)(=O)N3CCCCC3)ccc2n1C	·	18µM*	·	?	·	·
COc1ccc(-c2cn3cc([N+](=O)[O-])ccc3n2)cc1OC	-30	?	-13%	?	?	?
C[C@@H]1COC(=O)[C@H](NC(=O)OCC2c3ccccc3-c3ccccc32)C/C=C\C[C@@H](CC(=O)N[C@H](CO)Cc2ccccc2)C(=O)N1	-1	21µM*	·	18µM*	?	·
C=C(C(C)=O)C(O)c1cccc(OC)c1 (stereo not given)	·	·	7%	·	·	-3%
Cc1ccc(CNc2nc(C)c(-c3ccn(CCN4CCOCC4)n3)s2)o1	·	1%	·	25%[9.04 µM]	·	·
COc1ccc(NC(=O)CCNC(=O)c2ccccc2Cl)cc1S(=O)(=O)N1CCCCC1	32	-13%	·	-16%	·	·
COc1ccc(CNC(=O)C[C@H]2C[C@H](C(=O)N3CCOCC3)[C@@]3(CCC4CCCC4)c4[nH]c5cc(-c6ccco6)ccc5c4CCN3C2=O)cc1OC	?	?	·	18µM*	-4%	·
Cc1ccc2[nH]c3nc(NN)nnc3c2c1	20	?	-2%	23µM*	9%	?
SMILES	IL1B secr inh	DT40 TDP1 no CPT	VP16 counter	TDP1 cell CPT	ELG1 DNA repair	RORg inh
CCCCc1nn2c(=O)cc(COC(=O)c3ccc(NC(=O)CCc4ccccc4)cc3)nc2s1	·	-1%	·	-8%	·	·
COC(=O)c1cc(NS(=O)(=O)c2ccc(N3CCOCC3)c(NC(C)=O)c2)cc(C(=O)OC)c1	39	20%	-7%	33%	11%	16%
COc1ccc(NC(=O)c2ccc(OC)c(S(=O)(=O)N3CCCCC3C)c2)cn1 (stereo not given)	62	-24%	·	?	-19%	·
C=CC(=O)O	·	-1%	-2%	-25%	·	9%[10 µM]
Cc1noc(/C=C/N(C)C)c1S(=O)(=O)N1CCCC(C(=O)NCCC2=CCCCC2)C1 (stereo not given)	-28	16µM*	-5%	21µM*	-12%	20%
Cc1ccc(S(=O)(=O)N2C[C@]3(O)C[C@@H]4C(=O)N(c5ccccc5)C(=O)[C@@H]4C[C@]3(OC(=O)NC3CCCC3)C2)cc1	-1	21µM*	·	?	·	·
O=C(C=C1SCCS1)/C=C/c1ccco1	-92*	?	?	?	?	?
CC(CCc1ccccc1)N1CCN(C)CC1 (stereo not given)	2	-23%	2%	26%	6%	2%
Cc1ccc(NC(=O)c2cccc(N3C(=O)C4C5C=CC(C5)C4C3=O)c2)cc1C (stereo not given)	-23	21µM*	-6%	23µM*	?	38%
CCN(CC)S(=O)(=O)c1ccc(N2CCCC2)c(NC(=O)c2ccccc2OC)c1	-2	15µM*	2%	?	?	41%
CCN(CC)S(=O)(=O)c1ccc(N2CCCC2)c(NC(=O)Cc2ccccc2)c1	0	15µM*	2%	?	-6%	40%
COc1ccc(C(C)(O)c2nc(-c3ccc(OC)c(OC)c3)cs2)cc1 (stereo not given)	-21	?	·	23µM*	·	·
COc1ccccc1Cn1c(C(C)C)nc2ccccc21	2	?	-15%	?	?	7.9µM*
CC(C)(C)S(=O)(=O)c1cnc2c(-c3ccsc3)cnn2c1N	39	?	-3%	-1%	?	4.5µM*
CC(C)OCCCNc1nc(-c2ccccc2)nc2ccccc12	0	15µM*	·	?	?	·
CC(C)c1ccc(/C=C(\NC(=O)c2ccccc2)C(=O)NCCN2CCOCC2)cc1	·	·	-2%	·	5%	0%
COC(=O)[C@@]12C[C@@H](CC(=O)NCCCCc3ccccc3)C(=O)N(Cc3ccc4c(c3)OCO4)C1=CCC(C)(C)C2	-76*	13µM*	·	?	·	·
Cc1ccc(/C=N/NC(=O)c2ccc3ccccc3c2)s1	47	0.82µM*	5µM*	0.82µM*	12%	3.5µM*
O=C(Cn1c2[n+](c3ccc(C(F)(F)F)cc31)CCCCC2)c1ccc2c(c1)OCCO2	-11	21µM*	11%	?	10%	14%
COc1cc(OC)c(OC)cc1/C=C1\CC(C)C/C(=C\c2cc(OC)c(OC)cc2OC)C1=O (stereo not given)	-84*	18µM*	-21%	18µM*	7.3µM*	13%
